According to PMC7862700, “An all-to-all approach to the identification of sequence-specific readers for epigenetic DNA modifications on cytosine”:

Assays:
Assay in all cases: DAPPL (digital affinity profiling via proximity ligation, sequencing); 10 mM Tris-HCl pH 7.5, 50 mM NaCl, 1 mM DTT, 4% glycerol, room temperature, 30 min; GST-TFs on glutathione beads, 16-mer random dsDNA library, 0.1% formaldehyde crosslink after washing; high values mean tight binding
[1] = target: T1, FLI1 (Homo sapiens, UniProt Q01543 1-452); settings: protein: recombinant; tags: N-terminal GST; dsDNA, one strand shown
T1 sequence: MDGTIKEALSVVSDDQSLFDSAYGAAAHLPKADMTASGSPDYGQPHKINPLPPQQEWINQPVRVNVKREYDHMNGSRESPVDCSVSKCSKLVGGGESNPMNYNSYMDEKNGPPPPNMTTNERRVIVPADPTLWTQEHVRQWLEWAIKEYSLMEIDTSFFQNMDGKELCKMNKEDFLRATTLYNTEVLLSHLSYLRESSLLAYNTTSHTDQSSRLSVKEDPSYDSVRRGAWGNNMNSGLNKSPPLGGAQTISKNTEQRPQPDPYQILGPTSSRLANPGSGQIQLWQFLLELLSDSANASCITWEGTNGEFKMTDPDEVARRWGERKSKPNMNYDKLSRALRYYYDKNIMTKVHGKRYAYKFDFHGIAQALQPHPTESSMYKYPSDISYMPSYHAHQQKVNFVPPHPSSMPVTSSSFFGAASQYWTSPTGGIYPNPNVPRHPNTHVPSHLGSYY
Method in brief: (§1)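 After expression in yeast as GST fusions, human transcription factors were bound to glutathione beads, DNA-barcoded and mixed with a tag-only sample. The pools were incubated with 200 nmole of a 16-mer random double-stranded DNA library in Tris/NaCl/DTT/glycerol buffer (30 min, room temperature), washed and crosslinked with 0.1% formaldehyde. Proximity ligation with BsaI/T4 ligase ran for 1 h at 37 °C, before PCR amplification and sequencing on an Illumina NextSeq500. Binding signal is a hexamer's read frequency for a factor divided by its frequency for the tag-only sample.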

[2] = target: T2, ELK1 (Homo sapiens, UniProt P19419 1-428); settings: protein: recombinant; tags: N-terminal GST; dsDNA, one strand shown
T2 sequence: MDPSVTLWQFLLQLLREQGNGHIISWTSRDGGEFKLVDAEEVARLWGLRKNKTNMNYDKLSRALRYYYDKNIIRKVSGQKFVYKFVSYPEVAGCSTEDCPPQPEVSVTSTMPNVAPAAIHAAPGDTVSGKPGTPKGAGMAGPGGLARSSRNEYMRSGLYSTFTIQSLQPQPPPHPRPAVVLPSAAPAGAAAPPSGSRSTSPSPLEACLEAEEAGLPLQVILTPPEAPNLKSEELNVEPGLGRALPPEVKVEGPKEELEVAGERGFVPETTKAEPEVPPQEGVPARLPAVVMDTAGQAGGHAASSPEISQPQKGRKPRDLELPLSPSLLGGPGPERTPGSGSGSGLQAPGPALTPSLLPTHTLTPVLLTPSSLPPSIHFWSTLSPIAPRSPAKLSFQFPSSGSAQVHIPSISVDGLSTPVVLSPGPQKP
Method in brief: as §1

[3] = target: T3, GABPA (Homo sapiens, UniProt Q06546 1-454); settings: protein: recombinant; tags: N-terminal GST; dsDNA, one strand shown
T3 sequence: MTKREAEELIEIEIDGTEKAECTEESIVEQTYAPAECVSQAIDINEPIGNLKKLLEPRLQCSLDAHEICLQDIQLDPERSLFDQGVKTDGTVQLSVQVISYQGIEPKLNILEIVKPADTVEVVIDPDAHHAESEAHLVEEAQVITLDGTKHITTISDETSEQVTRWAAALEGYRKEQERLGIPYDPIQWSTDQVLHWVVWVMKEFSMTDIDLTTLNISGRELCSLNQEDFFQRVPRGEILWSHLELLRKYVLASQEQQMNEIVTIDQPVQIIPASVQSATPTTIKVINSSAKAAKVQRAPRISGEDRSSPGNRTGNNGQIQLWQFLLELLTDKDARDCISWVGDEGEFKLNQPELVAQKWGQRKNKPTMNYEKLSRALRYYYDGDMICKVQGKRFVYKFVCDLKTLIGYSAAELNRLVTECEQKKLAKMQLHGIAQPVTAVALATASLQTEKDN
Method in brief: as §1

[4] = target: T4, ERG (Homo sapiens, UniProt P11308 1-479); settings: protein: recombinant; tags: N-terminal GST; dsDNA, one strand shown
T4 sequence: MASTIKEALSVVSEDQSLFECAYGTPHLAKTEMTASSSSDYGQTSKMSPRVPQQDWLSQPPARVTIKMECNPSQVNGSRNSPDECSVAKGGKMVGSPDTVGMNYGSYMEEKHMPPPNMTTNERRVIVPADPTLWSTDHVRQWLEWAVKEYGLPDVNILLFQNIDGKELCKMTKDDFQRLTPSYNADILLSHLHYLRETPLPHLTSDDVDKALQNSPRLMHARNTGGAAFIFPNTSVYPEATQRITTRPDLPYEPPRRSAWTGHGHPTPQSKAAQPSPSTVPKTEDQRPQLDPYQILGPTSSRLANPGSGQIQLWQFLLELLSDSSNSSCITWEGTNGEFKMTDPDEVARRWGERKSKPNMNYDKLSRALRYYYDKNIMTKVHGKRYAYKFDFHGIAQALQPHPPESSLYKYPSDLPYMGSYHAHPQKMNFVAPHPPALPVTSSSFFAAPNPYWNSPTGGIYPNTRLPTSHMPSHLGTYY
Method in brief: as §1

[5] = target: ELF1 (Homo sapiens, UniProt P32519 1-619); settings: protein: recombinant; tags: N-terminal GST; dsDNA, one strand shown
Method in brief: as §1

[6] = target: T5, EHF (Homo sapiens, UniProt Q9NZC4 1-300); settings: protein: recombinant; tags: N-terminal GST; dsDNA, one strand shown
T5 sequence: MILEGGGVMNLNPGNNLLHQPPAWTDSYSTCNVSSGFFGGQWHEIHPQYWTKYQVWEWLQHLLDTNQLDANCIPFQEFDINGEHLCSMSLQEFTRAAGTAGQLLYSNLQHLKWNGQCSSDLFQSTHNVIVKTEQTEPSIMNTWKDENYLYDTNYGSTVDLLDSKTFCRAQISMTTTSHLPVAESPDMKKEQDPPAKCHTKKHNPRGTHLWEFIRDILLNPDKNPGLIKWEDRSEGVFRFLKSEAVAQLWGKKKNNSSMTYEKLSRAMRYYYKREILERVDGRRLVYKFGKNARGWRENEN
Method in brief: as §1

[7] = target: SPI1 (Homo sapiens, UniProt P17947 1-270); settings: protein: recombinant; tags: N-terminal GST; dsDNA, one strand shown
Method in brief: as §1

[8] = target: SPIB (Homo sapiens, UniProt Q01892 1-262); settings: protein: recombinant; tags: N-terminal GST; dsDNA, one strand shown
Method in brief: as §1

[9] = target: T6, ELK3 (Homo sapiens, UniProt P41970 1-407); settings: protein: recombinant; tags: N-terminal GST; dsDNA, one strand shown
T6 sequence: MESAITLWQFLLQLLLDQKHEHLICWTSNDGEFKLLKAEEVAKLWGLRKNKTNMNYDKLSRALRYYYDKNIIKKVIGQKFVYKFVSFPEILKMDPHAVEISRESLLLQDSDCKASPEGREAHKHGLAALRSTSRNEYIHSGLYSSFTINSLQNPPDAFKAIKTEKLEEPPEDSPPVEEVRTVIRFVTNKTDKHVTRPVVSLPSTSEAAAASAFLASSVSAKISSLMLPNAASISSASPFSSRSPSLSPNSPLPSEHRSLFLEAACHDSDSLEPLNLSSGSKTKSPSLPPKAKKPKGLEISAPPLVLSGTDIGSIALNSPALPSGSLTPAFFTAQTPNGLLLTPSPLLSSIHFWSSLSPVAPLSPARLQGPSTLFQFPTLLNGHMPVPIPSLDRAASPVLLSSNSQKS
Method in brief: as §1

[10] = target: T7, FEV (Homo sapiens, UniProt Q99581 1-238); settings: protein: recombinant; tags: N-terminal GST; dsDNA, one strand shown
T7 sequence: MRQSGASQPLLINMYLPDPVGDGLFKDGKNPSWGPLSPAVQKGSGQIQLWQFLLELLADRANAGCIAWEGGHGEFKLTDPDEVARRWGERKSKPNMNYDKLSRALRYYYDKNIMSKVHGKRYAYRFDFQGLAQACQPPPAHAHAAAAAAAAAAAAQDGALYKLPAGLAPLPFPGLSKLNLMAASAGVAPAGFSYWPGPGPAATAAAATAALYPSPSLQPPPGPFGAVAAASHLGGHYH
Method in brief: as §1

[11] = target: ETV5 (Homo sapiens, UniProt P41161 1-510); settings: protein: recombinant; tags: N-terminal GST; dsDNA, one strand shown
Method in brief: as §1

[12] = target: HSF1 (Homo sapiens, UniProt Q00613 1-529); settings: protein: recombinant; tags: N-terminal GST; chain copies: 3; dsDNA, one strand shown
Method in brief: as §1

[13] = target: T8, SPIC (Homo sapiens, UniProt Q8N5J4 1-248); settings: protein: recombinant; tags: N-terminal GST; dsDNA, one strand shown
T8 sequence: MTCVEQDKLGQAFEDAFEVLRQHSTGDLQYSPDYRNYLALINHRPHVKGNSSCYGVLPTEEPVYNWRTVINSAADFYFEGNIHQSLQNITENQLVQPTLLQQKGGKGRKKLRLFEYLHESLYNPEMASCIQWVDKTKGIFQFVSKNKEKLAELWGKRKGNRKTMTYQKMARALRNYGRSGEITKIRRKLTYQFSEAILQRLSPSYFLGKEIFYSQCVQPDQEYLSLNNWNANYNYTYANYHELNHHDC
Method in brief: as §1

[14] = target: ELF4 (Homo sapiens, UniProt Q99607 1-663); settings: protein: recombinant; tags: N-terminal GST; dsDNA, one strand shown
Method in brief: as §1

[15] = target: T9, ELK4 (Homo sapiens, UniProt P28324-2 1-405); settings: protein: recombinant; tags: N-terminal GST; dsDNA, one strand shown
T9 sequence: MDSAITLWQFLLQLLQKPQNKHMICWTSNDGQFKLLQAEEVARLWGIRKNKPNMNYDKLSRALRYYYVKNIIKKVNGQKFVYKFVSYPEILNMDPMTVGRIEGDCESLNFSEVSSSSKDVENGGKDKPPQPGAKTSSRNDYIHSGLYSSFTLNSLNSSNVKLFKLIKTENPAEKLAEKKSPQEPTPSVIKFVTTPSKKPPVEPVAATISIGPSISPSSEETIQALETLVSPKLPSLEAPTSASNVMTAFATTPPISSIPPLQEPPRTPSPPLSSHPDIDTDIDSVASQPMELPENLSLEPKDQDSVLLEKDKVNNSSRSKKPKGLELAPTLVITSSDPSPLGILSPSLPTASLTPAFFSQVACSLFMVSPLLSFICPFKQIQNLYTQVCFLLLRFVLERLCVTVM
Method in brief: as §1

[16] = target: T10, ETV2 (Homo sapiens, UniProt O00321 1-342); settings: protein: recombinant; tags: N-terminal GST; dsDNA, one strand shown
T10 sequence: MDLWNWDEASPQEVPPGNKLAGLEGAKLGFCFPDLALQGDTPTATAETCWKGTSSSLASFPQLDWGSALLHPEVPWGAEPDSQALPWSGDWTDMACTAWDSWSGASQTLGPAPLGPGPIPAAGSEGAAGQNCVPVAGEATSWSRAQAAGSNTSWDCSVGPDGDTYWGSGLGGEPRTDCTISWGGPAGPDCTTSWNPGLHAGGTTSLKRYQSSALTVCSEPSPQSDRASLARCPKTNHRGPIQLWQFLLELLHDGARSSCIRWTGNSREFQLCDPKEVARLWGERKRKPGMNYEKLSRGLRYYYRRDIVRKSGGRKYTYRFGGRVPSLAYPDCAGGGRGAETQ
Method in brief: as §1

[17] = target: T11, ELF3 (Homo sapiens, UniProt P78545 1-371); settings: protein: recombinant; tags: N-terminal GST; dsDNA, one strand shown
T11 sequence: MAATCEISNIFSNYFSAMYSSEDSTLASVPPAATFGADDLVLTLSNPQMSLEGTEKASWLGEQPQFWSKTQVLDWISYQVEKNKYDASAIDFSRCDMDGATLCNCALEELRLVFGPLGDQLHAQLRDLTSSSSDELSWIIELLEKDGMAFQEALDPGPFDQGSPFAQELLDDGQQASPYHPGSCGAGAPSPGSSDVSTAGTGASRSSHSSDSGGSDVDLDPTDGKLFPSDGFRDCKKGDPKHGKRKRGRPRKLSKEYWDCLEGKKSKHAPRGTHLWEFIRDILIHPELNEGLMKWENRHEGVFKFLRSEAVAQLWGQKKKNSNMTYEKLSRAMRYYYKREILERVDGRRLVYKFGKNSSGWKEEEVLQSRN
Method in brief: as §1

[18] = target: CRX (Homo sapiens, UniProt O43186 1-299); settings: protein: recombinant; tags: N-terminal GST; dsDNA, one strand shown
Method in brief: as §1

[19] = target: ETV1 (Homo sapiens, UniProt P50549 1-477); settings: protein: recombinant; tags: N-terminal GST; dsDNA, one strand shown
Method in brief: as §1

Sequence of HSF1 (Q00613 whole entry): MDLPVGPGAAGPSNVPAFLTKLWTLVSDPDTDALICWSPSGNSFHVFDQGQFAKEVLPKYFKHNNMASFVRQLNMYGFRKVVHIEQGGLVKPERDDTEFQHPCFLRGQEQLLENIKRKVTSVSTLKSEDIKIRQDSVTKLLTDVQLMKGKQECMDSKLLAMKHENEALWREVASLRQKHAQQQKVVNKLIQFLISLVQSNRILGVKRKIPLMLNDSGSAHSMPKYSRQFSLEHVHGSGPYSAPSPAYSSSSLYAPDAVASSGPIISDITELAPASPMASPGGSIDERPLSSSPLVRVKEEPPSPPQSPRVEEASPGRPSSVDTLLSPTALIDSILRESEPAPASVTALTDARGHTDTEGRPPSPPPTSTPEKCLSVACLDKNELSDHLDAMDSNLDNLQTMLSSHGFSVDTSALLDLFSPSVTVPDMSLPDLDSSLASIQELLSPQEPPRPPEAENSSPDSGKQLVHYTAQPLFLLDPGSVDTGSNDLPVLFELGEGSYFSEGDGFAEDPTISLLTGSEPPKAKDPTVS
Sequence of SPIB (Q01892 whole entry): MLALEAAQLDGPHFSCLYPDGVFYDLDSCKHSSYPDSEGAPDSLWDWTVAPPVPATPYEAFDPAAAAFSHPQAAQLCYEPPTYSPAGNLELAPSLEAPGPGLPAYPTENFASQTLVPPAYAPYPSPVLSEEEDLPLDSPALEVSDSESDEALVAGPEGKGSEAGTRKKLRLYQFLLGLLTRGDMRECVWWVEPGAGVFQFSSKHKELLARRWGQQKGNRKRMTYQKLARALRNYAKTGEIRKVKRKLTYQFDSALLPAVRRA
Sequence of ETV1 (P50549 whole entry): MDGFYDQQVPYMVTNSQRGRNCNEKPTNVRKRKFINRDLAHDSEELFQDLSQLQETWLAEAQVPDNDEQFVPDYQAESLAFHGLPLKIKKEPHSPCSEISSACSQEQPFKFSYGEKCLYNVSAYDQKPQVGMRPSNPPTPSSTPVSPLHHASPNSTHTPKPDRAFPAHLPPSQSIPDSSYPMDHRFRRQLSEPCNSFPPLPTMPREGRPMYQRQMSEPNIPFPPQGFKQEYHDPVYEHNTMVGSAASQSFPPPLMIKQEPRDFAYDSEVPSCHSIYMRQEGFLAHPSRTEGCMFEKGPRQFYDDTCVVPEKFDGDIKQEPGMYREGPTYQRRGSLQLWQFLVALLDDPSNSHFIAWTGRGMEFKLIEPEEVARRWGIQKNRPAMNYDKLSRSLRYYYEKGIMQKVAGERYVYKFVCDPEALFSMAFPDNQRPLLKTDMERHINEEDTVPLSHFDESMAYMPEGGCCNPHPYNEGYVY
Sequence of ELF4 (Q99607 whole entry): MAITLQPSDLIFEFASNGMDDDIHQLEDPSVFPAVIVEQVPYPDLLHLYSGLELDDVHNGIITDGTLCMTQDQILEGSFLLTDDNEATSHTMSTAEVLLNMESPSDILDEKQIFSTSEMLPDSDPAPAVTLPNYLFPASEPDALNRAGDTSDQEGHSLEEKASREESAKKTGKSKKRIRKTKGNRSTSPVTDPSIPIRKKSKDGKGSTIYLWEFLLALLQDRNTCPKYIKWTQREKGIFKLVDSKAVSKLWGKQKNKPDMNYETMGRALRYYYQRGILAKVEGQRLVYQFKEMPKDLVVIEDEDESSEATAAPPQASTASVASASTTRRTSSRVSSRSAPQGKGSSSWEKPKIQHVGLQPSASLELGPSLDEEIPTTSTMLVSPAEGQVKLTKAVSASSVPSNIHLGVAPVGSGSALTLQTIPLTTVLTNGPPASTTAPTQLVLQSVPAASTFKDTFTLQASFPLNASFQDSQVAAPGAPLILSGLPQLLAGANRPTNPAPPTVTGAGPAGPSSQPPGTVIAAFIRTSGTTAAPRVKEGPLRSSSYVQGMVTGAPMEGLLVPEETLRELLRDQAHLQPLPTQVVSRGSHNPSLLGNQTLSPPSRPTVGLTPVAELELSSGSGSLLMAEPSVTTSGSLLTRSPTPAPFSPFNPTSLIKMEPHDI
Sequence of ELF1 (P32519 whole entry): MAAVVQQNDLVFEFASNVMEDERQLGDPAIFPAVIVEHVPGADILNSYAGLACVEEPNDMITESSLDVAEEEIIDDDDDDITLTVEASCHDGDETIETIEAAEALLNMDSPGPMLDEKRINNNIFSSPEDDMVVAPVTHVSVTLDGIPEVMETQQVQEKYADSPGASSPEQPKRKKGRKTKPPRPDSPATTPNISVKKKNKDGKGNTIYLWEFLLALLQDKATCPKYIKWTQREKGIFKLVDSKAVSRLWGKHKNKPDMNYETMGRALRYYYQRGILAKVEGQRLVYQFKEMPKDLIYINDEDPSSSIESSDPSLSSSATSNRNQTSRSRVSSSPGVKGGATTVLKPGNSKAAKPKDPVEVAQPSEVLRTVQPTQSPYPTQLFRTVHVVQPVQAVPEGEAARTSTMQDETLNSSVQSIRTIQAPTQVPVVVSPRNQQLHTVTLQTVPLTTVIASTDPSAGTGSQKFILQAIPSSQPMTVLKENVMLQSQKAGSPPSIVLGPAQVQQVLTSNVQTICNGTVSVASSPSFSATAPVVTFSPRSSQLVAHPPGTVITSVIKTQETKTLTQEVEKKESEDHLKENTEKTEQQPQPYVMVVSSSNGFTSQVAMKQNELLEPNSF
Sequence of ETV5 (P41161 whole entry): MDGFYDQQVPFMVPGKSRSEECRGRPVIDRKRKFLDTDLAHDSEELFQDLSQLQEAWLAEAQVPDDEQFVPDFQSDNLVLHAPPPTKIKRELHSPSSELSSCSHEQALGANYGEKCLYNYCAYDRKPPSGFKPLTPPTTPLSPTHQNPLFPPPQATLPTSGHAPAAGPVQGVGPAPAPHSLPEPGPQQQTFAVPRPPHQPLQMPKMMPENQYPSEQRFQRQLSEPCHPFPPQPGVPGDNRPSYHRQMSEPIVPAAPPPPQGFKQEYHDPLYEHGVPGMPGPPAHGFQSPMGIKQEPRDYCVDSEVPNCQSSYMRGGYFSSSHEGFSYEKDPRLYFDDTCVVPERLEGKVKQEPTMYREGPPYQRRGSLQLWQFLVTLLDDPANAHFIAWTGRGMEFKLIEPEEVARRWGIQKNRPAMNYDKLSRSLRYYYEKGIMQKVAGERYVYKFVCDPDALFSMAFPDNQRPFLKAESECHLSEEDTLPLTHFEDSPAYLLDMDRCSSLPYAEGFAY
Sequence of CRX (O43186 whole entry): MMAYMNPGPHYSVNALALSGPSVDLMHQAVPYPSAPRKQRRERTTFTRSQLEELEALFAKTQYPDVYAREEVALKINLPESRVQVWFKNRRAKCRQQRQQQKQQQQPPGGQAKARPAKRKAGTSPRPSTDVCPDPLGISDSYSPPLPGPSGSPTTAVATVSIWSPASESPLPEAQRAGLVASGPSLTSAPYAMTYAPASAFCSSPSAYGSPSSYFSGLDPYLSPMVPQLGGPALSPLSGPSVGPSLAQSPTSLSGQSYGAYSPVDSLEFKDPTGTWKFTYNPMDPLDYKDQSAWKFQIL

## ATTACA
[1]
  binding signal: 1.14 fold enrichment (6-mer frequency, TF over GST control)
[2]
  binding signal: 1.13 fold enrichment (6-mer frequency, TF over GST control)
[3]
  binding signal: 1.06 fold enrichment (6-mer frequency, TF over GST control)
[4]
  binding signal: 1.12 fold enrichment (6-mer frequency, TF over GST control)
[5]
  binding signal: 1.1 fold enrichment (6-mer frequency, TF over GST control)
[6]
  binding signal: 1.12 fold enrichment (6-mer frequency, TF over GST control)
[7]
  binding signal: 1.08 fold enrichment (6-mer frequency, TF over GST control)
[8]
  binding signal: 1.15 fold enrichment (6-mer frequency, TF over GST control)
[9]
  binding signal: 1.11 fold enrichment (6-mer frequency, TF over GST control)
[10]
  binding signal: 1.06 fold enrichment (6-mer frequency, TF over GST control)
[11]
  binding signal: 1.07 fold enrichment (6-mer frequency, TF over GST control)
[12]
  binding signal: 1.4 fold enrichment (6-mer frequency, TF over GST control)
[13]
  binding signal: 1.15 fold enrichment (6-mer frequency, TF over GST control)
[14]
  binding signal: 1.16 fold enrichment (6-mer frequency, TF over GST control)
[15]
  binding signal: 1.2 fold enrichment (6-mer frequency, TF over GST control)
[16]
  binding signal: 1.14 fold enrichment (6-mer frequency, TF over GST control)
[17]
  binding signal: 1.16 fold enrichment (6-mer frequency, TF over GST control)
[18]
  binding signal: 1.86 fold enrichment (6-mer frequency, TF over GST control)
[19]
  binding signal: 1.17 fold enrichment (6-mer frequency, TF over GST control)
